Hit rate of the full screen: of about 420,000 compounds, about 50,000 (12%) were called active. Not shown: some 26% with an inconclusive outcome. The sample holds actives, similar compounds and a random draw of the others, so the mix is not that of the screen. The call rests on the fitted dose curve; in most records, active means well fitted inhibition curve with a large enough effect; inconclusive means small, poorly fitted or top-dose-only effect; inactive means flat fitted curve, though single readings scatter.
Assay: qHTS for Inhibitors of human tyrosyl-DNA phosphodiesterase 1 (TDP1): qHTS in cells in presence of CPT; further: nearly all actives have a fitted effect of over 55% in size
Conditions: chicken DT40 Tdp1-/-;hTDP1 cells + 20 nM CPT, ATP luminescence, 48 h; series mostly up to 46.2 µM; activity change, negative = growth inhibition: at the top concentration
In short: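 Cell growth measured by CellTiter-Glo luminescence after a minimum 48 h, 37 C compound exposure with 20 nM CPT in Tdp1-knockout DT40 cells stably expressing hTDP1, seeded 400/well; qHTS titration format.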
On the % scale 0 is the no-effect control and ±100 the full control effect; potency means the concentration at half of the fitted maximal effect.

Row | SMILES | activity change, negative = growth inhibition | Potency
1 | Cc1ccc2[nH]cc(CCNC(=O)C3CCCCC3)c2c1 | -21.5% (inactive) | 
2 | Cc1ccc(C(=O)Nc2nc(-c3ccccc3)ns2)cc1 | 3.18% (inactive) | 
3 | COc1cccc2cc(-c3nc(Cl)c4c5c(sc4n3)CC(C)CC5)c(=O)oc12 (centres undefined) | 7.42% (inactive) | 
4 | CC(C)C(NC(=O)c1c(F)cccc1F)C(=O)NNC(=O)c1ccccc1 (centres undefined) | 16.2% (inactive) | 
5 | Cc1ccc(NC(=O)CN(C)C(=O)c2ccc(Cl)c(S(=O)(=O)NCc3ccco3)c2)cc1 | -11% (inactive) | 
6 | Cc1cccc(-c2nc(SCc3ccc(Br)cc3)n3[nH]c(=O)cc3n2)c1 |  | 16.4 µM (active)
7 | CCOC(=O)C1CCCN(C(=O)CN(c2ccc(OC)cc2)S(=O)(=O)c2c(C)noc2C)C1 (centres undefined) | -48.7% (inactive) | 
8 | Cc1ccc(C)c(NC(=O)COC(=O)c2nn(C)c(=O)c3ccccc23)c1 | 0.793% (inactive) | 
9 | O=C(O)C1C2C=CC(O2)C1C(=O)Nc1ccccn1 (centres undefined) | -1.18% (inactive) | 
10 | CC(C)c1nc(SCC(=O)Nc2cccc(C(=O)O)c2)c2c3c(sc2n1)CCCC3 | -9.85% (inactive) | 
11 | CCC(=O)NCCc1nc2ccccc2n1CC | 16% (inactive) | 
12 | O=C(N/N=C/c1ccc(Br)o1)c1cncc(Br)c1 | -1.47% (inactive) | 
13 | CC1(C)CN(CCc2ccccc2)C(=O)[C@H]1CC(=O)Nc1ccc(Br)cc1 | -10.9% (inactive) | 
14 | COCc1ccc(C(=O)NC2CC(C)(C)Cc3c2cnn3-c2ccc(C)cc2)o1 (centres undefined) | -24.3% (inactive) | 
15 | Oc1cccc2ccc(/C=C/c3ccc(Br)s3)nc12 | -11.9% (inactive) | 
16 | CC(Oc1ccc2c(-c3ccccc3)cc(=O)oc2c1)C(=O)NC(Cc1c[nH]c2ccccc12)C(=O)O (centres undefined) | 6.52% (inactive) | 
17 | COc1cc(OC)c2c(-c3cccc(-c4cccc(N)c4)c3)cc(=O)oc2c1 |  | 4.61 µM (active)
18 | COC(=O)Cn1cc(C(=O)c2cccs2)c2ccccc21 | -6.42% (inactive) | 
19 | Cc1cc(NC(=O)Nc2c[nH]c(=O)[nH]c2=O)ccc1Br | -16.6% (inactive) | 
20 | CCN(CC)CCN(C(=O)c1cc(Cl)sc1Cl)c1nc2cc3c(cc2s1)OCO3 | -22.6% (inactive) | 
21 | C/C(=N\Nc1ccc(Cl)nn1)c1ccccc1O |  | 0.58 µM (active)
22 | Cc1ccc(CNC(=O)CSC2=Nc3ccccc3C3=NC(C)C(=O)N23)cc1 (centres undefined) | -26.7% (inactive) | 
23 | CCCC1(C(=O)OC)NC(c2ccco2)C2C(=O)N(C)C(=O)C21 (centres undefined) | 7.77% (inactive) | 
24 | CC(C)(C)NC(=O)NC(=O)COC(=O)C1c2ccccc2Oc2ccccc21 | -0.439% (inactive) | 
25 | CC1CC(=O)N(CC(=O)Nc2cccc(Cl)c2)c2ccccc2S1(=O)=O (centres undefined) | -20.5% (inactive) | 
26 | CN(C(=O)CN1C(=O)/C(=C/c2ccc(Cl)cc2)SC1=S)C1CCS(=O)(=O)C1 (centres undefined) |  | 18.4 µM (active)
27 | Cc1ccnc(NC(=O)CCCOc2ccccc2)c1 | 2.35% (inactive) | 
28 | COC(=O)c1c(NC(=O)CN2CCN(S(=O)(=O)c3ccccc3[N+](=O)[O-])CC2)sc2c1CCC(C)C2 (centres undefined) | -7.69% (inactive) | 
29 | COc1ccc(C(=O)CN2C(=O)NC(C)(c3ccc(C)cc3)C2=O)cc1OC (centres undefined) | -22.9% (inactive) | 

From PubChem BioAssay AID686979 (National Center for Advancing Translational Sciences (NCATS), 2013)
